# Source: PubChem BioAssay (NCATS)
# Inconclusive results are not listed. Entries that show only a call come without a potency. A number with no mark means an inactive call. Calls of active or inactive are those of the source. Calls follow the shape of the dose curve; as a rule, active = well fitted inhibition curve with a large enough effect; inconclusive = small, poorly fitted or top-dose-only effect; inactive = no such curve, though single readings can be large or run the other way.
# What was measured:
# [1] = tested on: Zika virus NS2B-NS3 protease (unlinked complex); assay: Primary screen GU Rhodamine qHTS for Zika virus inhibitors: Unlinked NS2B-NS3 protease assay (AID 1347159); also: nearly all actives have a fitted effect of over 60% in size
# Procedure, shortened: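 Enzyme 25 nM in Tris-HCl pH 8.0 + 0.01% Tween 20; compounds up to 114 microM, 15 min RT dark; + Rhod110 substrate 1.5 microM; read t0 and 15 min; delta fluorescence → % inhibition → 4-parameter Hill fit.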
# [2] = tested on: Zika virus NS2B-NS3 protease (linked construct); assay: Primary screen NINDS Rhodamine qHTS for Zika virus inhibitors (AID 1347160); also: nearly all actives have a fitted effect of over 55% in size
# Procedure, shortened: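 Enzyme (25 nM, linked NS2B-NS3) was preincubated 15 min with compound in 10 mM Tris-HCl pH 8.0, 0.01% Tween 20. Rhodamine110 substrate (1.5 microM) was then added and fluorescence read at start and after 15 min.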
# Potency is read from the fitted curve at half-maximal effect.
SMILES,Potency [1],Potency [2],"activity change, negative = inhibition [1]"
C[C@@H]1C[C@@H](O)[C@@]23CO[C@]2(CO)CCC[C@@H]3[C@@]12C[C@@H](c1ccoc1)OC2=O,inactive,inactive,
CC(=C\C(C)O)/C=C(\C)C(=O)CC1CC(CC(N)=O)CC(=O)O1 (stereo unspecified),inactive,inactive,
C/C=C(\C)C(=O)OC1CC2C(CC=C3CC(OC4CC(OC)C(OC5CC(OC)C(OC6CC(OC)C(OC7CC(OC)C(OC8CC(OC)C(OC9OC(CO)C(O)C(O)C9O)C(C)O8)C(C)O7)C(C)O6)C(C)O5)C(C)O4)CCC32C)C2(O)CCC(C(C)=O)C12C (stereo unspecified),,inactive,20.8% [at 19.1 µM]
CC12CC34CC(O)C5C(CO)(CO)CC(=O)CC5(C)C3CC1C2C4 (stereo unspecified),inactive,inactive,
COc1cc(O)cc2c1C(=O)OC(C)CCCCCCC2 (stereo unspecified),20 µM (active),14.1 µM (active),
N#Cc1ccc(C2CCCc3cncn32)cc1 (stereo unspecified),inactive,inactive,
COC1CC(O[C@H]2CC[C@@]3(C)C(=CC[C@]4(O)C3[C@H](O)[C@@H](O)[C@]3(C)[C@@H]([C@H](C)O)CC[C@@]34O)C2)OC(C)C1OC1CC(OC)C(OC2CC(OC)C(OC3OC(C)C(OC4OC(CO)C(O)C(O)C4O)C(OC)C3O)C(C)O2)C(C)O1 (stereo partly specified),inactive,inactive,
C/C=C1\[C@H](O[C@@H]2O[C@H](CO)[C@@H](O)[C@H](O)[C@H]2O)OC=C(C(=O)O)[C@H]1CC(=O)OCCc1ccc(O)cc1,inactive,inactive,
Nc1ncnc2c1c(COc1cccc(Cl)c1)nn2C1CCOCC1,inactive,inactive,
C[C@@H]1CC2OC(=O)C3=C2C(CCC3O)[C@@]12C[C@@H](c1ccoc1)OC2=O (stereo partly specified),inactive,inactive,
COc1ccc(/C=C/C(N)=O)cc1OC,inactive,inactive,
CC(O)CCc1ccc(O[C@@H]2O[C@H](CO)[C@@H](O)[C@H](O)[C@H]2O)cc1 (stereo partly specified),inactive,inactive,
CCCC/C=C\CCCCCc1cc(=O)c2ccccc2n1C,inactive,inactive,
C[C@@H]1O[C@@H](O[C@@H]2[C@@H](O)[C@H](O[C@H]3[C@H](O[C@H]4CC[C@@]5(C)C(CC[C@]6(C)C5CC=C5[C@@H]7CC(C)(C)CC[C@]7(C(=O)O[C@@H]7O[C@H](CO)[C@@H](O)[C@H](O)[C@H]7O)CC[C@]56C)C4(C)C)O[C@H](C(=O)O)[C@@H](O)[C@@H]3O)OC[C@H]2O)[C@H](O)[C@H](O)[C@H]1O (stereo partly specified),inactive,inactive,
CC1(O)CCC2C(C3C1CCC3(C)O)C2(C)C (stereo unspecified),inactive,inactive,
COC(=O)/C=C/c1ccc(O[C@@H]2O[C@H](CO)[C@@H](O)[C@H](O)[C@H]2O)cc1,inactive,inactive,
COc1cc(/C=C/C(=O)O[C@H]2C[C@@H]3C(C(=O)O)=CO[C@@H](O[C@@H]4O[C@H](CO)[C@@H](O)[C@H](O)[C@H]4O)[C@@H]3[C@H]2C)ccc1O,inactive,inactive,
O=C(CCCCC1CCCCC1)N1CCC(c2cnc[nH]2)CC1,inactive,inactive,
CCC(C)(C)C1CCc2c(sc(NC(=O)c3ccc(Br)cc3)c2C#N)C1 (stereo unspecified),inactive,inactive,
C/C=C1/[C@H](O[C@@H]2O[C@H](CO)[C@@H](O)[C@H](O)[C@H]2O)OC=C2C(=O)O[C@@H]3C[C@@H](C(C)CO)[C@H](COC(=O)C[C@H]21)[C@H]3C (stereo partly specified),inactive,inactive,
Fc1cccc(CN(C2=NCCN2)c2c(Cl)cccc2Cl)c1,inactive,inactive,
CC1=C(CO)CC(C(C)C2CCC3C4CC=C5CC(OC6OC(COC7OC(CO)C(O)C(O)C7O)C(O)C(O)C6O)CC(O)C5(C)C4CCC23C)OC1=O (stereo unspecified),inactive,inactive,
COc1ccnc2[nH]cc(C(=O)C(=O)N3CCN(C(=O)c4ccccc4)CC3C)c12 (stereo unspecified),inactive,inactive,
O=C(/C=C/c1ccc(O)cc1)OC[C@H]1O[C@@H](O/C(=C\c2ccccc2)C(=O)O)[C@H](O)[C@@H](O)[C@@H]1O,inactive,inactive,
C/C=C(\C)C(=O)OCC1OC(OC2OC(CO)C(O)C(O)C2O)C(O)C(O)C1O (stereo unspecified),inactive,inactive,
O=C(O)/C=C/c1ccc(O[C@@H]2O[C@H](CO)[C@@H](O)[C@H](O)[C@H]2O)cc1,inactive,inactive,
COc1ccc(CCC(=O)O)c(O[C@@H]2O[C@H](CO)[C@@H](O)[C@H](O)[C@H]2O)c1,inactive,inactive,
Cc1cc(-c2nncc3c(C(C)(C)C)c(OCc4ncnn4C)nn23)no1,inactive,inactive,
